An excerpt weighted towards active compounds, which were near 18% of everything screened.
Gal4-VP16 FLuc = counter-screen for ROR gamma inhibitors: Gal4-VP16 reporter; Drosophila S2 Gal4-VP16 UAS-luciferase, luminescence, 20 h; Potency, µM (series often up to 53.6 µM), most hits filed as inhibitors; actives 3.5% (n = 310,000); AID 2546;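 note: Gal4-VP16 expression switched on by copper sulfate through the metallothionein promoter; nearly all actives have a fitted effect of over 50% in size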
DT40 TDP1 no CPT = qHTS for Inhibitors of human tyrosyl-DNA phosphodiesterase 1 (TDP1): qHTS in cells in absence of CPT; AID 686978, 2013; DT40 Tdp1-/- hTDP1 cells, no CPT, ATP luminescence, 48 h; Potency, µM (highest dose often 46.2 µM), hits mostly inhibitors; actives 15% (n = 420,000); note: nearly all actives have a fitted effect of over 55% in size
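Chicken DT40 Tdp1-/- cells stably complemented with human TDP1 were seeded at 400 cells/well with DMSO in place of 20 nM camptothecin. After compound pinning, cells grew at least 48 hr at 37 °C; viability read by CellTiter-Glo luminescence.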
IL-1B inflam inh = blocks inflammasome-driven IL-1 beta release. THP-1 LPS/ATP IL-1B secretion, AlphaLISA, 16 h; active compounds read low. activity change, % at 57.5 µM. actives 4.7% (n = 360,000). AID 743279; in the data active = activity change below about -50%; inconclusive = mostly about -30% to -49%
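THP-1 cells pretreated 1 hr with compounds (up to 57.5 uM final), then stimulated with LPS (250 ng/mL final) plus ATP (1.25 mM final); secreted IL-1B measured by AlphaLISA after 16 hr, decreased signal indicating inhibition.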
RORgamma inh = ROR gamma (mouse) transcription inhibition; P51450; Drosophila S2 Gal4-RORgamma UAS-luciferase reporter, 20 h; Potency, µM (titrated, usually from 53.6 µM), hits mostly inhibitors; actives 5.4% (n = 310,000); AID 2551; note: nearly all actives have a fitted effect of over 60% in size
Target sequence (P51450 whole entry, looked up, the tested form may be a part): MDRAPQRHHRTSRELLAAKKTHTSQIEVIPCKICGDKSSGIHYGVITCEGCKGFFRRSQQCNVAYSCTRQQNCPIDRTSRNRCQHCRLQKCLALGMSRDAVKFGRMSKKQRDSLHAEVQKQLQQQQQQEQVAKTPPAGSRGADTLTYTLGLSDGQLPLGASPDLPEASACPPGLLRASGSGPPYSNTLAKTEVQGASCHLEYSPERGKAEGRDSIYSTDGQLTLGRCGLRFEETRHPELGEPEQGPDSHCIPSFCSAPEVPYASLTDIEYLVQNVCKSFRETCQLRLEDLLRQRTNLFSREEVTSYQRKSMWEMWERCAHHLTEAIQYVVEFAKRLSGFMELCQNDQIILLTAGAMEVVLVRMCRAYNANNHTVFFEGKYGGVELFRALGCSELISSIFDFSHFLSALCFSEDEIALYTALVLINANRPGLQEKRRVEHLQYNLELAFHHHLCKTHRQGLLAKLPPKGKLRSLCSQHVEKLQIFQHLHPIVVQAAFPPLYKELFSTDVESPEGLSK
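Schneider cells (Drosophila), stable Gal4 DBD–ROR gamma + UAS-luc; 1 hr cmpd preincubation; Cu2+ induction 700 uM final; 20 hr ambient; luminescence.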
TDP1 cell CPT = DT40-hTDP1 cell growth loss with CPT | AID 686979 | chicken DT40 Tdp1-/-;hTDP1 cells + 20 nM CPT, ATP luminescence, 48 h | actives 12% (n = 420,000) | Potency, µM (doses to about 46.2 µM), hits mostly inhibitors; note: nearly all actives have a fitted effect of over 55% in size
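Chicken DT40 Tdp1-/- cells complemented with human TDP1, 400 cells/well, exposed to compounds plus 20 nM camptothecin for at least 48 h at 37 C; viability read as ATP content by CellTiter-Glo luminescence.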
LDHA block = LDHA (human) enzyme inhibition; purified LDHA, NADH/diaphorase-resazurin fluorescence; active compounds read low; activity change, % (values are at about 110 or 230 µM); actives 0.15% (n = 480,000); AID 1347041; P00338; in the data active = activity change below about -30%; inconclusive = mostly about -25% to -30%
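Enzyme activity of human lactate dehydrogenase 5 (2 nM; 0.06 mM NADH, 0.2 mM pyruvate, 5 min, RT) is measured via a resazurin/diaphorase fluorescence readout of residual NADH.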
Numbers stand for hits; – = inactive; ? = inconclusive; · = not tested or not shown; ! = not active in a repeat; [ ] = remark or other dose. Unless noted, calls come from the whole dose curve; as a rule, active = well fitted curve in the direction sought with a large enough effect; inconclusive = small, poorly fitted or top-dose-only effect, or another doubt; inactive = no such curve, though single readings can be large; an effect the other way counts as inactive or inconclusive.

SMILES	Gal4-VP16 FLuc	DT40 TDP1 no CPT	IL-1B inflam inh	RORgamma inh	TDP1 cell CPT	LDHA block
CC(NC(=O)c1ccc(Br)cc1)C1CC2CCC1C2 (stereo not given)	·	·	·	·	·	–
CN(C)Cc1csc(NC(=O)Nc2cccc(C(F)(F)F)c2)n1	·	18µM	–	·	15µM	–
COC(=O)c1ccc(-c2nc(CN3CCN(Cc4cccc(C)c4)CC3)c(C)o2)cc1	–	23.1µM	–	–	?	–
COc1cc(C(=O)Nc2cc(OC)c(OC)c(OC)c2)ccc1OCc1c(C)noc1C	·	?	–	·	?	–
O=C(COc1ccccc1F)Nc1ccc(Cl)c(-c2nc3ccccc3[nH]2)c1	·	13µM	·	·	?	–
OC[C@@H]1CN(Cc2ccccc2)C[C@H](n2cnc3c(N4CCCC4)ncnc32)O1	·	–	–	·	–	–
COc1ccc(Cl)cc1NC(=O)CC(=O)Nc1cc(Cl)ccc1OC	–	–	–	–	–	–
CC(=O)Nc1ccc(-c2csc(NNC(=O)c3ccc(C)cc3)n2)cc1	–[10 µM]	10.3µM	–	–	13µM	–
COc1ccc(/C=C/C(=O)NC(=S)N2CCN(c3ccccc3OC)CC2)cc1	–	–	–	–	–	–
C=CCc1ccccc1OCC(=O)NNC(=S)NCc1ccccc1	10µM	5.2µM	–	1.4µM	6.5µM	–
CCOc1ccccc1Nc1sc(C(=O)c2ccccc2)c(N)c1C(=O)Nc1ccccc1	·	9.2µM	·	·	10µM	–
CCc1cccc(OCC(O)Cn2c(N3CCCCC3)nc3c2c(=O)[nH]c(=O)n3C)c1 (stereo not given)	–	7.3µM	?	?	8.2µM	–
Cc1cc(NC(=S)Nc2cccnc2)ccc1Br	?	–	–	12.6µM	?	–
Cc1ccc(CN2CCC(c3cc(-c4ccc(Cl)cc4)n[nH]3)CC2)cc1	–	14.6µM	-96.9	–	16.4µM	–
O=C(NCCc1c[nH]c2ccccc12)c1ccccn1	·	·	·	·	·	–
COc1ccc(C(=O)NCCN2CCCC2)cc1	–	–	–	–	–	–
COc1cc(C(=O)Nc2cccc(-c3nnc(-c4ccco4)o3)c2)ccc1OC(C)=O	–	16µM	-88	?	13µM	–
COCc1nc2ccccc2n1Cc1ccc(Br)cc1	?	?	–	10µM	–	–
CCOc1ccc2[nH]cc(S(=O)(=O)c3ccc(F)cc3)c(=O)c2c1	13µM	9.2µM	–	–	9.2µM	–
CCCOc1cccc(C(=O)Nc2scc(-c3ccc(OC)c(OC)c3)c2C(=O)OC)c1	·	·	·	·	·	–
Cc1sc2ncnc(Sc3ccccc3C(=O)Nc3ccc(Br)cc3)c2c1C	8.9µM	16µM	–	10µM	23µM	–
Cc1ccc(S(=O)(=O)N2CCN(C(=O)c3cc(C4CC4)nc4c3cnn4C(C)C)CC2)cc1	·	4.11µM	?	·	?	–
CC(=O)Cc1nsc(NC(=O)c2ccc(-c3cccc(Cl)c3)o2)n1	–	16µM	–	–	16µM	–
CCCOc1ccccc1Oc1ncccc1CNC(=O)Nc1ccc2c(c1)OCCCO2	·	·	·	·	·	–
Cc1ccc(Cn2c(=N)n(CC(=O)c3ccc([N+](=O)[O-])cc3)c3ccccc32)cc1	–	2.9µM	-102	?	4.6µM	–
SMILES	Gal4-VP16 FLuc	DT40 TDP1 no CPT	IL-1B inflam inh	RORgamma inh	TDP1 cell CPT	LDHA block
CCCCCCCCC(=O)Nc1cccc(C)c1C	·	·	·	·	·	–
Cc1ccccc1OCCCn1c(=O)sc2ccccc21	10µM	–	–	2.8µM	–	–
CC(NC(=O)c1ccco1)C(c1cccs1)N1CCN(c2ccccc2F)CC1 (stereo not given)	–	?	–	–	?	–
O=C(NCc1ccccc1)c1ccc2c(c1)N(Cc1ccc(F)cc1)CCS2	·	18µM	·	·	?	–
Cc1ccc(NC(=O)C2(C)CCN2C(=O)c2ccccc2CCc2ccccc2)cc1C (stereo not given)	·	–	–	·	21µM	–
O=c1c2ccccc2nc2sc(Nc3ccc(F)cc3)nn12	·	·	·	·	·	–
COc1ccccc1-c1nnc(NC(=O)c2ccc(S(=O)(=O)N3CCCC3)cc2)o1	0.89µM	9.2µM	–	0.71µM	23µM	–
O=C(CNS(=O)(=O)c1ccc(Cl)cc1)N1CCN(c2ccc(F)cc2)CC1	·	?	–	·	?	–
N#C/C(=C/c1ccc(OC(F)F)cc1)C(=O)Nc1ccccc1Oc1ccccc1	·	·	·	·	·	–
CCOc1ccc(C(=O)NC(=S)NC2CCCC2)cc1[N+](=O)[O-]	15.8µM	?	–	5.01µM	?	–
S=C(Nc1ccc(Cl)cc1)Nc1ccc2c(c1)OCCO2	?	–	–	?	–	–
CC(C)(C)NC(=O)CN1CCN(C(=O)c2cc3cc(F)ccc3[nH]2)CC1	·	·	·	·	·	–
COc1cc(/C=C2\SC(N3CCC(C)CC3)=NC2=O)ccc1O	–	?	-56	–	–	–
C=CCC(CC=C)(CNC(=O)C(=O)Nc1cccc(C(F)(F)F)c1)c1ccccc1	·	21µM	·	·	18µM	–
C#CCOc1cccc(C2CC(=O)Nc3c2c(C)nn3-c2ncnc3nc[nH]c23)c1 (stereo not given)	·	·	·	·	·	–
COc1ccc(C2C(C#N)=C(N)Oc3cc(C)n(Cc4ccncc4)c(=O)c32)cc1 (stereo not given)	–	2.1µM	–	–	4.6µM	–
CCc1ccc(NC(=O)Nc2cn(C)c(=O)c3ccccc23)cc1	·	21µM	·	·	21µM	–
NC(=O)C1(N2CCCCC2)CCN(c2nc(-c3ccccc3)cs2)CC1	–	16µM	–	–	21µM	–
Cc1cccc(N2CCN(C(=O)CCC(=O)N3CC(C)Oc4ccc(C)cc43)CC2C)c1 (stereo not given)	–	?	–	–	16.4µM	–
Cc1ccc(C)c(C(=O)Nc2ccc(-c3nc4ccc(C)cc4s3)cc2)c1	·	·	·	·	·	–
COc1ccc(C2=C(C(C)=O)Sc3nnc(-c4ccc(OC)cc4)n3N2C(C)=O)cc1	·	·	·	·	·	–
C[C@]12CCC(=O)CC1CCC1C2CC[C@@]2(C)C1CC[C@@]21CCO1 (stereo not given in full)	–	21µM	–	–	?	–
CC(=O)Nc1cc(-c2cccc(C(=O)NCCO)c2)cn2c(-c3ccc(F)c(Cl)c3)cnc12	·	23µM	–	·	29µM	–
CN(Cc1ccc2nonc2c1)Cc1nc(Cc2cccc(F)c2)no1	–	–	–	?	–	–
CC(=O)NC(C)(C)C(=O)NCCC(c1ccccc1)c1ccccc1	·	·	·	·	·	–
CN(C(=O)COc1ccc2c(-c3ccccc3)cc(=O)oc2c1)C1(C#N)CCCCC1	·	·	·	·	·	–
COC(=O)/C(=C(/F)Sc1cc(C)c(O)c(C)c1)C(F)(F)F	–	7.31µM	–	–	10.3µM	–
Oc1cccc(Nc2nc(NCC3CCCO3)c3ccccc3n2)c1 (stereo not given)	?	15µM	·	–	16µM	–
CCN1/C(=C/C(C)=O)Sc2ccc(OC)cc21	–	13µM	–	–	7.1µM!	–
Cc1ccc(Nc2c([N+](=O)[O-])cc(C(=O)N3CC(=O)Nc4ccccc43)cc2[N+](=O)[O-])c(C)c1	–	?	–	–	15µM	–

Screens from PubChem.
